Source: PubChem BioAssay
hNpr1 antagonist: Natriuretic polypeptide receptor (hNpr1) antagonism - Primary qHTS. Atrial natriuretic peptide receptor 1 (Homo sapiens), P16066. Potency, µM (highest dose often 46.3 µM), for the others: top-dose activity change, negative = inhibition, usual class: inhibitors. AID 1347048, 2019. hit rate 1.6% among 76,000. HEK293 hNpr1 GloSensor cGMP, ANP-stimulated luminescence; calls by dose curve; note: % is set by controls: 0 for no effect and ±100 for the full control effect; nearly all actives have a fitted effect of over 60% in size
Target sequence (P16066 whole entry, looked up): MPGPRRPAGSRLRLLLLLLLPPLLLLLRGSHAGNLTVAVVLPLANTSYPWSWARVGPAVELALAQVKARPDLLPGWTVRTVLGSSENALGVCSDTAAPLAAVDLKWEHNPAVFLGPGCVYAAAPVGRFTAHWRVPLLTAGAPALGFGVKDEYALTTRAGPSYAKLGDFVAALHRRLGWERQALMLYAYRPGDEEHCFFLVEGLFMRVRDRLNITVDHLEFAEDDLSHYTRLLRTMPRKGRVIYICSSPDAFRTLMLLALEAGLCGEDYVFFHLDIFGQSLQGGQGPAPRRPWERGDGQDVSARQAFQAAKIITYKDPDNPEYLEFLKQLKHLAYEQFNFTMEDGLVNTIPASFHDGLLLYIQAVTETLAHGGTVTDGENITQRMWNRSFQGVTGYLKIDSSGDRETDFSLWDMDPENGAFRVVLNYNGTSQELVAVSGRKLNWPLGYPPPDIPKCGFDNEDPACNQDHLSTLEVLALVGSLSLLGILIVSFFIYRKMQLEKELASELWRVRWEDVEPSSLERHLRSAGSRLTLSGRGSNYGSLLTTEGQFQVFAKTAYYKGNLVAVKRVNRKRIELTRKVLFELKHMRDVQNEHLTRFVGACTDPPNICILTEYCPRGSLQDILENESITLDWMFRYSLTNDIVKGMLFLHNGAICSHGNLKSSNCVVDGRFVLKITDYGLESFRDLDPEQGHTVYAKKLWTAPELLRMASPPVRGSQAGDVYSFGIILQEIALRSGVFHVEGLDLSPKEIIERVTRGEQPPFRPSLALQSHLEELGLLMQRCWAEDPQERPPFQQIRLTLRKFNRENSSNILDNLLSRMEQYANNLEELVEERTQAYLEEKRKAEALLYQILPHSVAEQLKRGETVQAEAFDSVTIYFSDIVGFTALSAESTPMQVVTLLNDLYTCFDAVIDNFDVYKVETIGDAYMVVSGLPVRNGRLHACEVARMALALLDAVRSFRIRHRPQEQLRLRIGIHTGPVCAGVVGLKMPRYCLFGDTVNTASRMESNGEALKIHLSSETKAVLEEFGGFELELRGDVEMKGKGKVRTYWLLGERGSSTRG
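HEK293 cells stably expressing human Npr1 and cGMP GloSensor pGS-40F, loaded 2 h with 2% GloSensor reagent, given compound 30 min at room temperature. Luminescence read before and 20 min after 0.1 nM hNppA.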
FLuc inh-1: Firefly luciferase inhibition profiling of diverse chemical library using quantitative high-throughput screening; purified P. pyralis luciferase, luminescence, biochemical; hit rate 2.5% among 76,000; Luciferin 4-monooxygenase (Photinus pyralis), P08659; Potency, µM (doses to about 115 µM), actives largely listed as inhibitors; note: % is set by controls: 0 for no effect and ±100 for the full control effect; nearly all actives have a fitted effect of over 65% in size
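Biochemical qHTS: compound (6-point titration) added to 10uM D-luciferin plus 10uM ATP in Tris acetate pH 7.5 buffer with Mg, Tween-20 and BSA, then purified enzyme at 10nM; light output imaged.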
HEK cytotox: Cytotoxic Profiling in HEK 293 Cell Line of Diverse Libraries Using Quantitative High-Throughput Screening; hit rate 6.6% among 94,000; Potency, µM (highest dose often 115 µM), for inactives: at the top dose activity change, negative = cytotoxicity, actives largely listed as inhibitors; HEK 293 viability, ATP luminescence (CellTiter-Glo), 48-72 h; note: % is set by controls: 0 for no effect and ±100 for the full control effect; nearly all actives have a fitted effect of over 60% in size
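Cytotoxicity was scored by loss of ATP-coupled luminescence (CellTiter-Glo) in HEK 293 cells. Compound treatment ran 48 or 72 hr at 37 degree Celsius, 5% CO2, 95% humidity.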
3T3 cytotox: Cytotoxic Profiling in NIH 3T3 Cell Line of Diverse Libraries Using Quantitative High-Throughput Screening; hit rate 4.3% among 94,000; AID 1345082, 2018; NIH 3T3 viability, CellTiter-Glo ATP luminescence, 48-72 h; Potency, µM (titrated, usually from 96.7 µM), without a hit: top-dose activity change, negative = cytotoxicity, most hits filed as inhibitors; note: % is set by controls: 0 for no effect and ±100 for the full control effect; nearly all actives have a fitted effect of over 55% in size
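Viability of NIH 3T3 cells after 48 or 72 hr compound treatment at 37 °C was assessed by CellTiter-Glo, with luminescence imaged following a 10 min room-temperature step.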
FLuc SDR no ATP: Firefly luciferase (FLuc-C-HiBiT) SDR gain of signal screen - without ATP; shares compounds with FLuc inh-1; Purified FLuc-C-HiBiT, Nano-Glo HiBiT luminescence, no ATP; Potency, µM (top dose mostly 32.7 µM), for the others: at the top dose activation (signal gain), hits mostly activators; hit rate 7.8% among 1,300; note: nearly all actives have a fitted effect of over 55% in size
FLuc SDR ATP: Firefly luciferase (FLuc-C-HiBiT) SDR gain of signal screen - plus ATP; hit rate 8.7% among 1,300; Potency, µM (series often up to 32.7 µM), for the others: top-dose activation (gain of signal), most hits filed as activators; purified FLuc-C-HiBiT + ATP, HiBiT complementation luminescence; shares compounds with FLuc inh-1;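 note: signal reports ligand binding via conformational change of the enzyme rather than luciferase catalysis; % of control where 0% means no effect; nearly all actives have a fitted effect of over 55% in size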
FLuc inh-2: Firefly luciferase (FLuc-C-HiBiT) enzymatic inhibition screen - Functional assay. hit rate 42% among 1,300. AID 1963320, 2024. Potency, µM (top dose mostly 32.7 µM), without a hit: at the top dose activity change, negative = inhibition, most hits filed as inhibitors. shares compounds with FLuc inh-1. purified FLuc-C-HiBiT enzyme, luciferin luminescence; note: % is set by controls: 0 for no effect and ±100 for the full control effect; nearly all actives have a fitted effect of over 70% in size
Active calls of the source: *; i = inactive; ? = inconclusive; . = no result shown; [ ] = another dose, or the depositor's remark. An excerpt weighted towards active compounds, which were near 11% of everything screened. Unless noted, calls come from the whole dose curve; as a rule, active = well fitted curve in the direction sought with a large enough effect; inconclusive = small, poorly fitted or top-dose-only effect, or another doubt; inactive = no such curve, though single readings can be large; an effect the other way counts as inactive or inconclusive. Potency is the fitted concentration of half-maximal effect.

SMILES | hNpr1 antagonist | FLuc inh-1 | HEK cytotox | 3T3 cytotox | FLuc SDR no ATP | FLuc SDR ATP | FLuc inh-2
CC(=O)NC[C@@H]1C=C(C)[C@H](Cc2nnc(-c3cncn3C)o2)C[C@H]1C(C)C | 13%[70.6 µM] | i | -9%[172 µM] | -10%[174 µM] | . | . | .
Cn1cc(CN2CC3(COCC(=O)N(Cc4cccc(OC(F)(F)F)c4)C3)C2)cn1 | -16%[70.6 µM] | i | ? | -19%[138 µM] | . | . | .
CCSc1ccc(C(=O)Nc2ccc(-c3nc4ccc(C)cc4s3)cc2)cc1 | . | . | . | . | 14% | 8% | -5%
COCCn1c(=O)c(C(=O)N2CCN([S+](=O)([O-])c3cccc(C(F)(F)F)c3)CC2)nc2cccnc21 | . | . | 0% | -21% | . | . | .
CCOCCNC(=O)c1cc(-c2cccc(F)c2)nc2c1cnn2C | . | . | -29%[172 µM] | ? | . | . | .
Cc1ccc(CSc2nc3cccnc3n2Cc2ccc(C(=O)NCc3ccco3)cc2)cc1 | . | . | . | . | 3.9µM* | ? | 0.62µM*
COc1ccc(NC(=O)Cn2c(-c3ccc(Cl)cc3)nc(C)c(CCO)c2=O)cc1OC | -4% | i | i | -14% | . | . | .
Cc1cc(C)c(CNC(=O)c2nc(-c3ccccc3)cc3[nH]ccc23)c(=O)[nH]1 | -1%[70.6 µM] | i | ? | ? | . | . | .
CC(=O)Nc1cccc(-c2cccc(CCOc3cnc4c(ccn4CC(=O)O)c3)c2)c1 | . | . | . | . | ? | ? | 16µM*
Cc1ccc(C(=O)N2CCCC2C(=O)N2CCC(N3CCOCC3=O)CC2)cc1 (stereo unspecified) | . | . | i | -20% | . | . | .
O=C(NC1CCCCCC1)C1CCN(C(=O)c2ncn3c2COC(c2ccc(F)cc2)C3)CC1 (stereo unspecified) | -6% | i | 4% | i | . | . | .
CCN(C)C(=O)CCc1c(C)nn(-c2ccccc2)c1Oc1ccc(F)cc1F | -12% | i | ? | ? | . | . | .
Cc1c(C(=O)Nc2ccc(C(=O)O)cc2)nnn1-c1ccccc1 | . | . | . | . | 7µM* | 0.078µM* | 0.078µM*
O=C(C1CCCN1C(=O)NC1CCCC1)N1CCCC(c2nc3ncccc3[nH]2)C1 (stereo unspecified) | . | . | i | -11% | . | . | .
O=C1CC2(CCN(CC3CC3)CC2)Oc2ccccc21 | 35µM* | 7.9µM* | ? | ? | 17%[49.3 µM] | ? | ?
O=C(Nc1ccccc1-c1nc2ccccc2s1)c1ccc(F)cc1 | . | . | . | . | 8% | 7% | -7%
CCOc1ccc(NC(=O)C2CCN(C(=O)c3ncn4c3COC(c3ccccc3)C4)CC2)cc1 (stereo unspecified) | -5% | 13µM* | 16% | i | 13% | ? | 7µM*
CCC(=O)NC1CCN(c2ccnc3ccnn23)C1 (stereo unspecified) | . | . | -11%[172 µM] | -24%[138 µM] | . | . | .
O=C(NCCCN1CCCCC1)c1cccnc1N1CC2CC(C1)[C@H]1CCCC(=O)N1C2 (stereo partly specified) | -2% | i | 9% | i | . | . | .
O=C(Nc1ccc2c(c1)OCCO2)N1CCCC1Cc1noc(Cc2ccccc2)n1 (stereo unspecified) | . | . | -23% | ? | . | . | .
C[S+](=O)([O-])Nc1cccc(-c2cc3c(ccn3Cc3cccnc3)c(C3=CCOCC3)n2)c1 | -10% | i | ? | ? | . | . | .
COc1cccc(CC(=O)N2CCCCCCNC(=O)CC2c2ccccc2)c1 (stereo unspecified) | 4% | i | -12% | -11% | . | . | .
COc1cc(OC)cc(C(=O)NC2CCN(c3cc(-c4ccc(F)cc4)[nH]n3)C2)c1 (stereo unspecified) | -4% | i | ? | ? | . | . | .
COCCOC1CN(C2CCN(CC3CCCCC3)CC2)C12CCCCC2 (stereo unspecified) | 2% | i | ? | ? | . | . | .
O=C1c2cnc(-c3ccccc3)nc2OCCN1CC1CC1 | . | . | . | . | ? | ? | 16µM*
SMILES | hNpr1 antagonist | FLuc inh-1 | HEK cytotox | 3T3 cytotox | FLuc SDR no ATP | FLuc SDR ATP | FLuc inh-2
CCOc1ccc(-c2cc(CCCC(=O)NCCc3ccc(SC)cc3)no2)cc1 | . | . | . | . | 15% | ? | 3.1µM*
O=C([C@@H]1C[C@H](Oc2ccccc2)CN1C(=O)C1CCCC1)N1CCCC1 | 0% | i | 1% | -10% | . | . | .
CN(C)c1cccc(C(=O)NC2CCN(c3cc(-c4ccc(Cl)cc4)[nH]n3)C2)c1 (stereo unspecified) | -29% | 13µM* | ? | ? | 10% | ? | ?
CCN(CC)C(=O)CCc1c(C)nn(-c2ccc(F)cc2)c1Oc1cccc(F)c1 | -22% | i | ? | ? | . | . | .
Cn1cc(-c2cccc(COc3ccc4c(cnn4CC[S+](C)(=O)[O-])c3)c2)cn1 | ? | 5.6µM* | ? | ? | 25%[49.3 µM] | ? | ?
CSc1ccc(-c2ccc3c(c2)C(=O)N2CC[C@H](NC(=O)c4cccs4)[C@H]2C(=O)N3)cc1 | -15% | 6.3µM* | -15% | -20% | 17% | 12% | ?
CCCc1ccc(-c2nc(C3CCOC3)no2)cc1 (stereo unspecified) | ? | 1.1µM* | ? | -21% | 15% | ? | 7µM*
Cc1cc(F)ccc1NC(=O)C1CCN(C(=O)c2ncn3c2COC(c2ccc(F)cc2)C3)CC1 (stereo unspecified) | -1% | ? | -7% | i | . | . | .
O=C(O)c1cccc(-c2noc(-c3ccc(F)cc3)n2)c1 | . | . | . | . | 5µM* | 0.0056µM* | 0.0044µM*
N#Cc1c(-n2ncnc2-c2cccc(Cl)c2)sc2c1CCCCC2 | . | . | . | . | 29% | ? | 2µM*
COc1ccc(C(=O)N2CCCC(c3nc(-c4ccccc4)no3)CCNC(=O)CC2)c(OC)n1 (stereo unspecified) | ? | 7.9µM* | -21% | -15% | 17% | 15% | ?
COc1ccc(OCc2cc(C(=O)N3C[C@H]4CC[C@H]3C4)n[nH]2)c(Cl)c1 | -18% | 8.9µM* | ? | ? | 13% | 13% | -5%
CN(c1ccccc1)c1ccc2ncn(C3CC3)c(=O)c2n1 | 16µM* | 1.3µM* | ? | ? | 18µM* | 7.2µM* | 5.7µM*
Nc1ccc(C(=O)N2CCCn3nc(C(=O)Nc4ccccc4)cc3C2)cn1 | -5% | 7.1µM* | ? | -26% | ? | ? | ?
COCC1CCN(c2ccc(-c3nc(-c4ccccc4C)no3)cn2)C1 (stereo unspecified) | ? | 14µM* | ? | -25% | 14% | 16% | ?
CSCC(=O)N[C@H]1CCN2C(=O)c3cc(/C=C/c4ccccc4)ccc3NC(=O)[C@H]12 | 2%[70.6 µM] | 11µM* | ? | -26%[174 µM] | 17%[49.3 µM] | 10%[49.3 µM] | ?
Cc1cnc(C(=O)N[C@@H]2CCC[C@@H]2C(=O)NCc2ccccc2F)cn1 | 4% | i | 4% | 1% | . | . | .
